Assay results taken from PubChem BioAssay (Tox21).
Values joined by “and” are separate entries in the source; they are usually repeats but may differ in a detail not shown here. Equal entries are not always repeated. Results filed as inconclusive are left out. Entries that show only a call come without a potency. A structure can be active in one record and inactive in another. Active and inactive are the calls of the source. Unless noted, calls follow the shape of the dose curve; as a rule, active = well fitted curve in the direction sought with a large enough effect in the repeat runs; inconclusive = weak or mixed curves; inactive = no such curve, though single readings can be large; an effect the other way counts as inactive or inconclusive.

Tests used:
[1] = qHTS assay to identify small molecule antagonists of the glucocorticoid receptor (GR) signaling pathway - cell viability counter screen (AID 720693); also: nearly all actives have a fitted effect of over 55% in size
[2] = qHTS assay for identifying genotoxic compounds that show differential cytotoxicity against isogenic chicken DT40 cell lines with known DNA damage response pathways - wild type cell line (AID 743012); also: nearly all actives have a fitted effect of over 60% in size; also: potency is read from the fitted curve at half-maximal effect
In short: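 Cytotoxicity in repair-proficient parental chicken DT40 cells serves as the comparator for Rad54/Ku70- and Rev3-deficient lines. Cells were exposed to compounds for 40 h at 37 C/5% CO2, and ATP-based luminescence (CellTiter-Glo) measured viability.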

[3] = qHTS assay for identifying genotoxic compounds that show differential cytotoxicity against isogenic chicken DT40 cell lines with known DNA damage response pathways - Rev3 mutant cell line (AID 743014); also: nearly all actives have a fitted effect of over 55% in size; also: potency is read from the fitted curve at half-maximal effect
[4] = qHTS assay for identifying genotoxic compounds that show differential cytotoxicity against isogenic chicken DT40 cell lines with known DNA damage response pathways - Rad54/Ku70 mutant cell line (AID 743015); also: nearly all actives have a fitted effect of over 60% in size; also: potency is read from the fitted curve at half-maximal effect
[5] = qHTS assay to identify small molecule antagonists of the androgen receptor (AR) signaling pathway - cell viability counter screen (AID 743033; also: nearly all actives have a fitted effect of over 45% in size)
[6] = qHTS assay to identify small molecule antagonists of the androgen receptor (AR) signaling pathway using the MDA cell line - cell viability counter screen (AID 743041; also: nearly all actives have a fitted effect of over 45% in size)
In short: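 Compound exposure lasted 16 h at 37C in MDA-kb2 AR-luc cells stimulated with R1881. Protease-based CellTiter-Fluor reagent was applied for the final 30 min and fluorescence measured.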

[7] = qHTS assay to identify small molecule antagonists of the thyroid receptor (TR) signaling pathway - cell viability counter screen (AID 743064); also: nearly all actives have a fitted effect of over 50% in size
In short: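 Fluorescence from CellTiter-Fluor, added after 23.5 h exposure at 37 °C, reported viability of GH3.TRE-Luc cells co-treated with compound and 1 nM T3. Measured in the same wells as the luciferase TR readout.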

[8] = qHTS assay to identify small molecule antagonists of the thyroid receptor (TR) signaling pathway (AID 743065); also: series mostly up to about 70 µM; nearly all actives have a fitted effect of over 55% in size
In short: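 GH3.TRE-Luc rat pituitary cells (two TREs driving luciferase) were dosed with compound, then stimulated with 1 nM T3 (final) for 23.5 h at 37 C. ONE-Glo luminescence was the read-out, with CellTiter-Fluor fluorescence as the cytotoxicity counter-screen.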

[9] = test system: thyroid hormone receptor (rat, GH3 cells); assay: qHTS assay to identify small molecule agonists of the thyroid receptor (TR) signaling pathway (AID 743066; calls by dose curve)
[10] = target: Estrogen receptor (Homo sapiens) (UniProt P03372); assay: qHTS assay to identify small molecule antagonists of the estrogen receptor alpha (ER-alpha) signaling pathway (AID 743069; active = well fitted curve in the direction sought with a large enough effect in the signal ratio in the repeat runs, not every such curve was filed as active; the % refers to the signal ratio)
Chain of Estrogen receptor (Homo sapiens) (P03372 whole entry, looked up): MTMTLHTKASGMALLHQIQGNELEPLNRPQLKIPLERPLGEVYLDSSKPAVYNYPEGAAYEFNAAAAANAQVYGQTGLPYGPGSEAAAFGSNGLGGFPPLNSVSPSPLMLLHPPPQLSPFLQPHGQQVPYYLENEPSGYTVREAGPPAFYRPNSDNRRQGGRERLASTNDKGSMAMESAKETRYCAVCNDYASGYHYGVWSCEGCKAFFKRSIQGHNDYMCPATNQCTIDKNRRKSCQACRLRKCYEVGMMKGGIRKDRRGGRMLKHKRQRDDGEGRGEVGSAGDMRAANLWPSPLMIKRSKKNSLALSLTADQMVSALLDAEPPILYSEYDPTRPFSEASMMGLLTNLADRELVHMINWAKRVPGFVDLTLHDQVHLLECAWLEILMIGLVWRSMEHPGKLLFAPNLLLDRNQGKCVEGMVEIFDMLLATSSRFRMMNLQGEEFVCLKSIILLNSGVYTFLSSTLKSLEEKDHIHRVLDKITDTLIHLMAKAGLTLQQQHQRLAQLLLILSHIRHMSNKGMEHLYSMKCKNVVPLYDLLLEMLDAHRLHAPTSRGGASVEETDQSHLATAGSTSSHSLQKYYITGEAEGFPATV
In short: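 In this cell-based reporter format, GripTite HEK293 cells harbouring ER-alpha-UAS-bla were grown overnight with 2% charcoal-stripped FBS, dosed with DMSO-dissolved compounds, then challenged with 17beta-estradiol. After 18 hr at 37C, beta-lactamase activity was detected by FRET fluorescence.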

[11] = qHTS assay to identify small molecule antagonists of the estrogen receptor alpha (ER-alpha) signaling pathway - cell viability counter screen (AID 743074; calls by dose curve; also: nearly all actives have a fitted effect of over 45% in size)
[12] = target: Estrogen receptor (Homo sapiens) (UniProt P03372); assay: qHTS assay to identify small molecule agonists of the estrogen receptor alpha (ER-alpha) signaling pathway (AID 743075; calls by dose curve)
[13] = target: Estrogen receptor (Homo sapiens) (UniProt P03372); assay: qHTS assay to identify small molecule agonists of the estrogen receptor alpha (ER-alpha) signaling pathway using the BG1 cell line (AID 743079); also: nearly all actives have a fitted effect of over 20% in size; also: potency is read from the fitted curve at half-maximal effect
[14] = qHTS assay to identify small molecule antagonists of the estrogen receptor alpha (ER-alpha) signaling pathway using the BG1 cell line (AID 743080; calls by dose curve;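 also: BG1 cells stimulated with 17beta-estradiol alongside compound; series mostly up to about 70 µM; nearly all actives have a fitted effect of over 25% in size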)
In short: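 BG1-Luc-4E2 cells (endogenous full-length ER-alpha, stable 4×ERE-luciferase) were starved 5 days in phenol-red-free medium with 10% charcoal-stripped FBS, plated 24 h, then given compound plus 17beta-estradiol for 21.5 h at 37 C; ONE-Glo luminescence read after 30 min.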

[15] = qHTS assay to identify small molecule antagonists of the estrogen receptor alpha (ER-alpha) signaling pathway using the BG1 cell line - cell viability counter screen (AID 743081);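 also: compound given together with 17beta-estradiol as the ER stimulus; series mostly up to about 70 µM; nearly all actives have a fitted effect of over 45% in size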
Aromatase (Homo sapiens) = Aromatase (Homo sapiens) (UniProt P11511); assay: qHTS assay to identify aromatase inhibitors (AID 743083); also: series mostly up to about 70 µM; nearly all actives have a fitted effect of over 55% in size
Chain of Aromatase (Homo sapiens) (P11511 whole entry, looked up): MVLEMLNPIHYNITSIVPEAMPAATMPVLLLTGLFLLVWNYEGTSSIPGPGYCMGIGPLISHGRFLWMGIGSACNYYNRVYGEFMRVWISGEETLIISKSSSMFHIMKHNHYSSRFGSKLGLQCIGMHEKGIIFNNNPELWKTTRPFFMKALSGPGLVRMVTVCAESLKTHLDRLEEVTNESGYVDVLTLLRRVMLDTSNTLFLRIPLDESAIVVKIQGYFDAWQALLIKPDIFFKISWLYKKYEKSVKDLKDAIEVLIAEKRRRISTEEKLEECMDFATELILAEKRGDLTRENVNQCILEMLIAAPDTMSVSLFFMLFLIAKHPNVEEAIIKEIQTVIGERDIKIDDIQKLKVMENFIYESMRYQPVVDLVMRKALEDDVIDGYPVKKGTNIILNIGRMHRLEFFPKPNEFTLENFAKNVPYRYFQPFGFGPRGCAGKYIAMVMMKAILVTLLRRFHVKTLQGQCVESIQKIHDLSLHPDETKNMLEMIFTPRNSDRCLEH

Structure (SMILES) | Potency [1] | Potency [2] | Potency [3] | Potency [4] | outcome [5] | outcome [6] | Potency [7] | Potency [8] | Potency [9] | Potency [10] | outcome [11] | outcome [12] | Potency [13] | outcome [14] | outcome [15] | Potency (Aromatase (Homo sapiens))
COP(=S)(OC)Oc1ccc(SC)c(C)c1 | inactive | 54.5 µM (active) | inactive | inactive and 61.1 µM (active) | inactive | inactive | inactive | inactive | inactive | inactive | inactive | inactive | 48 µM (active) | inactive | inactive | inactive
CSc1nnc(C(C)(C)C)c(=O)n1N | inactive | inactive | inactive | inactive | inactive | inactive | inactive | inactive | inactive |  | inactive |  |  |  | inactive | 
COS(=O)(=O)OC | inactive | inactive | inactive | inactive | inactive | inactive | inactive | inactive | inactive | inactive | inactive | inactive | inactive | inactive | inactive | inactive
O=C/C=C/c1ccccc1 | inactive | inactive | inactive | inactive | inactive | inactive | inactive | inactive | inactive | inactive | inactive | inactive | inactive and 61.1 µM (active) | inactive | inactive | inactive
Nc1cccc(Cl)c1 | inactive | inactive | inactive | inactive | inactive | inactive | inactive | inactive | inactive | inactive | inactive | inactive | inactive | inactive | inactive | inactive
OC[C@@H](O)[C@H]1O[C@@H]2O[C@H](C(Cl)(Cl)Cl)O[C@@H]2[C@H]1O | inactive | inactive | inactive | inactive | inactive | inactive | inactive | inactive | inactive | inactive | inactive | inactive | inactive | inactive | inactive | inactive
C=CCN=C=S | inactive | inactive | 62.5 µM (active) | inactive | inactive | inactive | inactive | inactive | inactive | inactive | inactive | inactive | inactive | inactive | inactive | inactive
CCOc1ccc(N)cc1 | inactive | inactive | inactive | 61.3 µM (active) and inactive | inactive | inactive | inactive | inactive | inactive | inactive | inactive | inactive | inactive | inactive | inactive | inactive
Cc1cccc(N)c1C | inactive | inactive | inactive | inactive | inactive | inactive | inactive | inactive | inactive | inactive | inactive | inactive | inactive | inactive | inactive | inactive
CNC(=O)O/N=C/C(C)(C)S(C)=O (centres undefined) | inactive | inactive | inactive | inactive | inactive | inactive | inactive | inactive | inactive | inactive | inactive | inactive | inactive | inactive | inactive | inactive
Cc1cc(Cl)ccc1OC(C)C(=O)O (centres undefined) | inactive | inactive | inactive | inactive | inactive | inactive | inactive | inactive | inactive | inactive | inactive | inactive | inactive | inactive | inactive | inactive
C[C@]12CC[C@H](O)CC1=CC[C@@H]1[C@@H]2CC[C@]2(C)C(=O)CC[C@@H]12 | inactive | 29.8 µM (active) | 26.6 µM (active) and 68.7 µM (active) and 54.5 µM (active) | 29.8 µM (active) and 61.2 µM (active) and 54.5 µM (active) | inactive | inactive | inactive | inactive | inactive |  | inactive |  |  |  | inactive | inactive
Nc1ncc([N+](=O)[O-])s1 | inactive | inactive | inactive | inactive | inactive | inactive | inactive | inactive | inactive | inactive | inactive | inactive | inactive and 61.1 µM (active) | inactive | inactive | inactive
CCOP(=S)(OCC)Oc1ccc([N+](=O)[O-])cc1 | inactive | inactive | inactive | inactive | inactive | inactive | inactive | inactive | inactive |  | inactive |  |  |  | inactive | inactive
Cc1ccc(O)c(C)c1 | inactive | inactive | inactive | inactive | inactive | inactive | inactive | inactive | inactive | inactive | inactive | inactive | inactive | inactive | inactive | inactive
CCCCC(CC)C(=O)Cl (centres undefined) | inactive | inactive | inactive | inactive | inactive | inactive | inactive | inactive | inactive | inactive | inactive | inactive | inactive | inactive | inactive | inactive
C=CC#N | inactive | inactive | inactive | inactive | inactive | inactive | inactive | inactive | inactive | inactive | inactive | inactive | inactive | inactive | inactive | inactive
